Test results taken from PubChem BioAssay (NCI).
Compounds without any hit were thinned out: in the full panel of roughly 83,000, 20% have a hit.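 Assay: single dose, 48 h. Readout: percent growth (0 = no net growth; negative = cell death). Active: <10.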 Values without a mark were called inactive. Active and inactive are the calls of the source.

How the values were obtained:
Assay in all cases: NCI-60 one-dose screen, 48 h (100 = growth as untreated, 0 = no growth, -100 = all killed)
Conditions in all cases: 10 µM unless noted
SK-MEL-2 melanoma = system: SK-MEL-2 melanoma
SN12C renal = system: SN12C renal
UO-31 renal = system: UO-31 renal
TK-10 renal = system: TK-10 renal
ACHN renal = system: ACHN renal
CAKI-1 renal = system: CAKI-1 renal
CCRF-CEM leukemia = system: CCRF-CEM leukemia
MOLT-4 leukemia = system: MOLT-4 leukemia
SR leukemia = system: SR leukemia
RPMI-8226 leukemia = system: RPMI-8226 leukemia
OVCAR-8 ovarian = system: OVCAR-8 ovarian
OVCAR-5 ovarian = system: OVCAR-5 ovarian
OVCAR-4 ovarian = system: OVCAR-4 ovarian
SK-OV-3 ovarian = system: SK-OV-3 ovarian
IGROV1 ovarian = system: IGROV1 ovarian
OVCAR-3 ovarian = system: OVCAR-3 ovarian
HS 578T breast = system: HS 578T breast
NCI/ADR-RES ovarian = system: NCI/ADR-RES ovarian

SMILES | growth (SK-MEL-2 melanoma) | growth (SN12C renal) | growth (UO-31 renal) | growth (TK-10 renal) | growth (ACHN renal) | growth (CAKI-1 renal) | growth (CCRF-CEM leukemia) | growth (MOLT-4 leukemia) | growth (SR leukemia) | growth (RPMI-8226 leukemia) | growth (OVCAR-8 ovarian) | growth (OVCAR-5 ovarian) | growth (OVCAR-4 ovarian) | growth (SK-OV-3 ovarian) | growth (IGROV1 ovarian) | growth (OVCAR-3 ovarian) | growth (HS 578T breast) | growth (NCI/ADR-RES ovarian)
O=C1c2ccccc2C(=O)c2c1oc1oc3c(c(=O)c21)c(=O)n(-c1ccccc1)c1ccccc31 | 23.1% | 97.7% | 49.2% | 64.2% | 28.5% | 69.2% | 17.8% | 16.1% | 11.4% | 19.6% | 48.2% | 88.7% | 18.8% | 67.3% | 71.8% | 2.15% (active) | 90.5% | 90.3%
CNC(C)=O | 104% | 100% | 93.3% | 91.1% | 118% | 96.2% | 103% | 95% | 88.2% | 103% | 102% | 95.8% | 104% | 102% | 105% | 75.8% | – | 102%
O=C1c2ccccc2C(=O)c2c(N=Nc3sc(=O)[nH]c3S)cccc21 | 95.2% | 100% | 88.7% | 138% | 102% | 96.3% | 94.8% | 101% | 85% | 90.2% | 94.9% | 129% | 95.3% | 117% | 94.1% | 89.1% | – | 98.8%
CCOC(=O)CC(C#N)(CC(=O)OCC)C(=O)OCC | 106% | 95.1% | 96.1% | 139% | 107% | 99.5% | 102% | 109% | 100% | 96.1% | 88.8% | 99.9% | 104% | 117% | 118% | 112% | 117% | 106%
N#Cc1ccc(NC(=O)c2ccc3cccnc3c2O)cc1 | 41.3% | 33.7% | 18.4% | 34% | 14.7% | -12.5% (active) | 23.8% | 12.7% | 25.6% | 23.4% | 16% | 60.6% | 16.5% | 19.8% | 21.3% | 26% | 53.8% | 8.81% (active)
CN(C)c1ccc(C2CC(c3ccccc3)=NN2/C=C2\SC(=O)NC2=O)cc1 (stereo not drawn) | 113% | 87.3% | 78.9% | 94.4% | 81.5% | 95% | 113% | 59.7% | 50.8% | 87.7% | 100% | 94.2% | 82.6% | 115% | 94% | 101% | 98.1% | 95.2%
COc1ccc(-c2nc3sccn3c2-c2ccnc(NCCNS(=O)(=O)c3ccc(C(F)(F)F)cc3)n2)cc1 | -27.8% (active) | 17.3% | 19% | 30.2% | 3.82% (active) | 17% | 9.58% (active) | 0.208% (active) | 11.6% | 8.83% (active) | 7.86% (active) | 59% | 15.9% | 29.6% | 16.2% | 2.1% (active) | 41% | 9.11% (active)
Cc1nc(Nc2cccnc2)sc1C(=O)/C=C/c1ccc(F)cc1 | 92.4% | 5.77% (active) | 29.9% | 54% | 38.7% | 46.2% | 1.27% (active) | 81.7% | 18.6% | 1.5% (active) | 21.8% | 56.4% | – | 71.6% | 29.9% | 5.9% (active) | 96.4% | 38.4%
O=C(Nc1ccc(Br)c(Cl)c1)c1cc(F)ccc1O | -32.6% (active) | 5.56% (active) | -1.56% (active) | 21.3% | 0.577% (active) | -48.8% (active) | 6.75% (active) | -23% (active) | 0.366% (active) | -16.1% (active) | 6.78% (active) | 24.4% | 12.4% | 3.58% (active) | 16.2% | 12.1% | 17.4% | 6.11% (active)
COc1cc(OC)c(C(=O)/C=C/c2ccc(C(F)(F)F)cc2)c(OC)c1 | 45.4% | 41.2% | 56.4% | 84.6% | 60% | 79.3% | 25.9% | 24% | 31.6% | 25.3% | 40.3% | 105% | 56.5% | 75.4% | 52.1% | 16.9% | 66.2% | 46.9%
COc1ccc(S(=O)(=O)Nc2cc(/C=C\c3cc(OC)c(OC)c(OC)c3)cc(OC)c2OC)cc1OC | 36.6% | 45% | 40.7% | 73.4% | 45.1% | 24.4% | 9.18% (active) | 17.1% | 20% | 25.3% | 41% | 30.8% | – | 17.1% | 49.5% | -18.2% (active) | 8.3% (active) | 12.6%
CC(=O)n1cc([C@H]2CC[C@H](c3cn(C(C)=O)c4ccccc34)c3c2[nH]c2ccccc32)c2ccccc21 | 79.6% | 84.7% | 55.3% | 92.8% | 77.9% | 57% | 64.9% | 57.6% | 93.9% | 50.8% | 89.5% | 102% | 77.7% | 80.4% | 58.3% | 76.3% | 106% | 80.7%
COc1ccc(OC)c(-c2ccc(-c3ccccc3N)c3[nH]c4ccccc4c23)c1 | 77.1% | 87.6% | 58.4% | 103% | 80.7% | 73% | 103% | 56.4% | 81.7% | 70.3% | 83.8% | 110% | 69.6% | – | 59.5% | 75.1% | 94.3% | 85.8%
O=C(CNc1ccc(Cl)cc1)Nc1ccc(-c2nc3ccccc3s2)cc1 | 78.5% | 46.8% | 65% | 118% | 22.8% | 20.2% | 3.22% (active) | 4.4% (active) | 11.5% | 46% | 66.4% | 121% | 23.1% | 89.7% | 34.3% | 28.9% | – | 64.5%
NS(=O)(=O)c1ccc(NCC(=O)Nc2ccc(-c3nc4ccccc4s3)cc2)cc1 | 87.8% | 47.8% | 74.4% | 106% | 105% | 92.9% | 6.24% (active) | 6.23% (active) | 16% | 36.7% | 82.7% | 106% | 67.2% | 106% | 59% | 34.3% | 98.3% | 94%
O=C1N=C(c2c(-c3[nH]c(=O)c4ccc(Br)cc4c3O)c(O)c3ccccc3c2O)C(=O)c2cc(Br)ccc21 | -14.7% (active) | -75.4% (active) | -65% (active) | -39% (active) | -54% (active) | -72% (active) | 25.3% | 31% | 20.8% | 6.4% (active) | -23.5% (active) | 10.4% | -59.7% (active) | -32.6% (active) | -55.9% (active) | -81.5% (active) | – | -28.9% (active)
CCn1c(=O)c2c(=O)c3c4c(oc3oc2c2ccccc21)C(=O)c1ccccc1C4=O | 79.9% | 87.2% | 81.8% | 112% | 79.6% | 72.6% | 2.47% (active) | -24.5% (active) | 80.8% | 33.5% | 10.2% | 118% | – | 102% | 68.3% | -16.3% (active) | 93.7% | 45.8%
